Results filed as inconclusive are left out. Where a call stands in place of a potency, no number is given. The source made the active and inactive calls. Calls come from the whole dose curve; as a rule, active = well fitted inhibition curve with a large enough effect; inconclusive = small, poorly fitted or top-dose-only effect; inactive = flat fitted curve, though single readings scatter.
Potency is the fitted concentration of half-maximal effect.

This experiment in a line: CHOP2 Reporter Counterscreen Assay for Inhibitors of Ubiquitin-specific Protease USP2a.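 Note: activated enterokinase alone at 50 pM in a cell-free format rather than USP2a or CHOP2; nearly all actives have a fitted effect of over 55% in size.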 As to conditions: purified enterokinase, fluorogenic substrate, 485/531 nm; series mostly up to 38.3 µM. The procedure, abridged: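 Cell-free counterscreen with pre-activated enterokinase alone (50 pM final) in 20mM Tris-HCl pH 8.0, 2mM CaCl2, 2mM beta-mercaptoethanol, 0.05% CHAPS; compound preincubation 30 min RT, reporter substrate 25nM final, fluorescence read after 10 min (Ex 485/Em 531).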
On the technique in general: The purpose of a counterscreen is to sort out artefacts and off-target activity.
Turning to `COc1ccc(NC(=O)CSc2nc(O)cc(=O)n2-c2ccc(OC)cc2)cc1`, the Potency entry is “inactive”.

For `CCn1c(CN2CCOCC2)nnc1SCC(=O)Nc1ccc(C(C)=O)cc1`, the Potency result is “inactive”.

Regarding `O=C(O)C1CCN1C1CCCCC1` (stereo unspecified), the Potency entry is “inactive”.

As to `O=C(CCc1nc(-c2ccccc2F)no1)NC1CCCCCC1`, the Potency result is “inactive”.

As to `Cc1ccccc1OCc1nc2ccccc2c(=O)n1N`, the Potency result is “inactive”.

For the compound `COc1ccc(S(=O)(=O)N2CCCCC2)cc1NC(=O)Cc1c[nH]c2ccccc12`, the Potency entry is “inactive”.

Consider `CCOC(=O)C(C)Sc1nnc(Cn2c(=O)sc3ccccc32)n1-c1ccccc1` (stereo unspecified), for which the Potency result was “inactive”.

Take `CN(C)C=Nc1ncc2c3ccccc3n(CCN(C)C)c2c1C#N`: the Potency entry is “inactive”.

For `COc1ccc(O)c(-c2cc(-c3ccc(F)cc3)n[nH]2)c1`, the Potency result is “inactive”.

Regarding `C=CC[C@H](CC(=O)N[C@H](CO)Cc1ccccc1)C(=O)N[C@H](COC(=O)[C@@H](CC=C)CC(=O)OC(C)(C)C)Cc1c[nH]c2ccccc12`, the Potency result was “inactive”.

As for `CCCCCCCCCCOC(=O)Cn1c(COc2ccc(C)cc2)[n+](C)c2ccccc21`, the Potency is 5.62 µM (active).

Turning to `O=C(O)c1cc(N2N=C(C(F)(F)F)/C(=C/C=C/c3ccco3)C2=O)ccc1Cl`, the Potency is 3.98 µM (active).

As to `CC1(C)CC(=O)C2=C(C1)NCN(CCCN1CCOCC1)C2`, the Potency result is “inactive”.

Turning to `CSc1cccc(NC(=O)c2ccccc2N(C)S(C)(=O)=O)c1`, the Potency entry was “inactive”.

Take `Cc1n[nH]c(C)c1S(=O)(=O)N1CCCC(C(=O)Nc2nccs2)C1` (stereo unspecified): the Potency entry was “inactive”.

For the compound `C#CCOCCOCCOCCNc1nc(N2CCN(C(=O)CCCCCCCCCCNC(=O)[C@H]([C@@H](C)CC)n3cc(CCCCCN)nn3)CC2)nc(N2CCN(C(=O)CCCCCCCCCCNC(=O)[C@H](CCCCN)n3cc(CCCC(=O)O)nn3)CC2)n1`, the Potency is 7.94 µM (active).

The values above are taken from PubChem BioAssay AID493169 (National Center for Advancing Translational Sciences (NCATS), 2011).
